Records with an inconclusive call do not appear. The source made the active and inactive calls. Rule for the calls: active = hit-call score of the fitted dose curve at least 0.9, where 1 is the maximum; inconclusive = response in the unintended direction; inactive = score below 0.9.

The assay concerns DIO1 (gene 1733). As to the kind of experiment: CCTE_GLTED_hDIO1: CCTE's human Deiodinase 1 (DIO1) Inhibition Assay, Great Lakes Toxicology and Ecology Division (GLTED) Lab (AID 2283987).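 Note: isolated human DIO1 enzyme in a cell-free setup rather than cells; enzyme activity read as free iodide liberated from substrate via Sandell-Kolthoff colorimetry.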 Here is the method: CCTE_GLTED_hDIO1 is a cell-free, single-readout assay designed to test the inhibitory activity of chemicals toward human iodothyronine Deiodinase type 1 (DIO1) enzyme. Enzyme is incubated in presence of test chemical for 3 hours during which uninhibited enzyme liberates free iodide from substrate. Free iodide is measured in a second step using the Sandell-Kolthoff method.CCTE_GLTED_hDIO1 is the assay component measured from the CCTE_GLTED_hDIO1 assay. It is designed to make measurements of enzyme activity, a form of enzyme reporter, as detected with absorbance signals by spectrophotometry.Data from the assay component CCTE_GLTED_hDIO1 was analyzed into 1 assay endpoint. This assay endpoint, CCTE_GLTED_hDIO1, was analyzed in the positive analysis fitting direction relative to DMSO as the negative control and baseline of activity. Using a type of enzyme reporter, loss-of-signal activity can be used to understand changes in the enzymatic activity as they relate to the gene DIO1. Furthermore, this assay endpoint can be referred to as a primary readout, because the performed assay has only produced 1 assay endpoint. To generalize the intended target to other relatable targets, this assay endpoint is annotated to the 'deiodinase' intended target family, where the subfamily is 'deiodinase Type 1'.
[…] assay, developed at Great Lakes Toxicology and Ecology Division (GLTED) within the EPA's Center for Computational Toxicology and Exposure (CCTE), is designed to test the chemicals' ability to inhibit DIO1. Assay is based on iodide release measured by the Sandell-Kolthoff method and is run in 96-well plate format with assay plates run in triplicate (n=3). The method used for the deiodinase assay was largely based on Renko et al. (2012, 2015). These works describe the utilization of the SK reaction to measure deiodinase-liberated iodide in a 96-well-plate format. The SK reaction is based on the reduction of the yellow-colored cerium IV to the non-colored cerium III by arsenic, with the rate of this reaction increased in the presence of iodide in a concentration-dependent manner (Sandell and Kolthoff, 1937). Iodinated test chemicals can interfere as competitive inhibitors, or if the stock chemical has contaminating free-iodide present. Other chemicals, e.g.: nitrite, iron, and thiocyanate can interfere with the Sandell-Kolthoff reaction (see Sandell and Kolthoff, 1937).
As to `CN(C[C@@H](CC[N+]12CCC(C3CCCCC3)(CC1)CC2)c1ccc(Cl)c(Cl)c1)C(=O)c1cc(C(F)(F)F)cc(C(F)(F)F)c1`, the AC50 (commonly the concentration giving half of the maximal activity seen) is 57.6 µM (active).
For `O=c1c(-c2ccc(O)cc2)coc2cc(O)cc(O)c12` the value was 2.42 µM (active); for `CCOC(=O)O[C@H](C)OC(=O)c1ccc2c(c1)cc(C(=O)NC1CCN(C(C)C)CC1)n2Cc1cc(-c2ccc(Cl)s2)on1`, 97.5 µM (active).
Next, `NCc1cccc(C2CCN(C(=O)c3ccc(C#Cc4ccccc4F)o3)CC2)c1`: 88.6 µM (active); `CCN(CC)C(=O)c1cc(S(=O)(=O)Cc2ccccc2)c(N2CCC(c3ccccc3)CC2)cc1N(CC)CCN(C)C`: 40 µM (active); `CC(C)(c1cc(Br)c(O)c(Br)c1)c1cc(Br)c(O)c(Br)c1`: 37.6 µM (active).
For `CC(C)(C)c1csc(-c2cc3cc(OCc4ccccc4CC(=O)O)ccc3o2)n1` the value was 100 µM (active); for `CCCCCCCCOC(=O)c1cc(O)c(O)c(O)c1`, 101 µM (active); for `CCCCCCCCCCCC[N+](C)(C)C`, 83.2 µM (active).
Turning to `OC12N=C(c3ccccc3)SC1Cc1cc(Cl)ccc12` (stereo unspecified), the AC50 was 21.1 µM (active).
Next, `CC(C)(C)c1cc(/C=C2\SC(N)=NC2=O)cc(C(C)(C)C)c1O`: 3.01 µM (active).
